In PubChem BioAssay (NCATS):
“And” between values parts separate entries of the source, which are not always exact repeats. Equal values may be shown once. Results filed as inconclusive are left out. Entries that show only a call come without a potency. The source made the active and inactive calls. Calls follow the shape of the dose curve; as a rule, active = well fitted curve in the direction sought with a large enough effect; inconclusive = small, poorly fitted or top-dose-only effect, or another doubt; inactive = no such curve, though single readings can be large; an effect the other way counts as inactive or inconclusive.

How the values were obtained:
[1] = biological target: Glutathione peroxidase 1 (Homo sapiens) (UniProt P07203); assay: Primary qHTS Assay for Inhibitors of Recombinant Selenoprotein Glutathione Peroxidase 1 (GPX1) (AID 1845191); also: nearly all actives have a fitted effect of over 65% in size
Sequence of Glutathione peroxidase 1 (Homo sapiens) (P07203 whole entry, looked up): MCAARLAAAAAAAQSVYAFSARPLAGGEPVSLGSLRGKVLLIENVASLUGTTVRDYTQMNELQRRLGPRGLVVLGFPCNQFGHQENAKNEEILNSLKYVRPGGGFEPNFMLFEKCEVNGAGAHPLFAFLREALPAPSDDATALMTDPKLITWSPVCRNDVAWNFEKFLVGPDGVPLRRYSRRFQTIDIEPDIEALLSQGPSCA
In short: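 10 nM GPX1 + cpd, 30 min RT; start w/ 1 mM GSH, 0.5 mM cumene hydroperoxide, 0.5 mM NADPH, 100 nM GR, 0.01% BSA; buffer 50 mM Tris-HCl pH 7.5, 2 mM EDTA, 150 mM NaCl; Fl 340/450, 0 & 15 min.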

[2] = biological target: Phospholipid hydroperoxide glutathione peroxidase GPX4 (Homo sapiens) (UniProt P36969); assay: Primary qHTS Assay for Inhibitors of Recombinant Selenoprotein Glutathione Peroxidase 4 (GPX4) (AID 1845192); also: nearly all actives have a fitted effect of over 65% in size
Sequence of Phospholipid hydroperoxide glutathione peroxidase GPX4 (Homo sapiens) (P36969 whole entry, looked up): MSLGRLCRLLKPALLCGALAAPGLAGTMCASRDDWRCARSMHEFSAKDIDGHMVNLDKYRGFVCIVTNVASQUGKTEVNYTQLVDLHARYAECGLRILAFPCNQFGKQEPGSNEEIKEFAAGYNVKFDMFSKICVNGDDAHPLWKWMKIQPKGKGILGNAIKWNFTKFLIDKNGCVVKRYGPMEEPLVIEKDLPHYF
In short: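 NADPH consumption, followed by fluorescence at 340/450 nm between 0 and 15 min, reports GPX4 activity via coupled glutathione reductase (100 nM). Enzyme 200 nM was pre-exposed to compound 30 min; 0.5 mM cumene hydroperoxide and 1 mM GSH served as substrates.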

[3] = Quantitative High-Throughput drug screen in 47 multiple myeloma cell lines against the NCATS MIPE library collection: FR4_PLB cell viability assay (AID 1918924; also: nearly all actives have a fitted effect of over 35% in size)
In short: (§1)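 Luminescent ATP measurement with CellTiter-Glo gives viability, scaled between DMSO-only wells (100%) and media-only wells (0%). Cells, 500 per well, faced library compounds for 48 hours at 37C.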

[4] = Quantitative High-Throughput drug screen in 47 multiple myeloma cell lines against the NCATS MIPE library collection: EJM_DSMZ cell viability assay (AID 1918926; also: nearly all actives have a fitted effect of over 30% in size)
In short: (§2)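 Myeloma cells (500 per well) were exposed to MIPE 4.0 compounds by pin transfer and incubated 48 hours at 37C, 5% CO2. Viability was read as ATP by CellTiter-Glo luminescence, normalised to DMSO (100%) and media-only (0%) wells.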

[5] = Quantitative High-Throughput drug screen in 47 multiple myeloma cell lines against the NCATS MIPE library collection: AMO1_DSMZ cell viability assay (AID 1918927; also: nearly all actives have a fitted effect of over 30% in size)
In short: as §2

[6] = Quantitative High-Throughput drug screen in 47 multiple myeloma cell lines against the NCATS MIPE library collection: ARP1_JJKsccF8 cell viability assay (AID 1918928; also: nearly all actives have a fitted effect of over 40% in size)
In short: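 Myeloma cells at 500 per well in 1536-well format treated with MIPE 4.0 library by pin transfer for 48 h at 37C, 5% CO2. Viability from ATP luminescence (CellTiter-Glo), normalized to DMSO (100%) and media-only (0%) wells.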

[7] = Quantitative High-Throughput drug screen in 47 multiple myeloma cell lines against the NCATS MIPE library collection: ARD_JJKsccE7 cell viability assay (AID 1918929)
In short: as §2

[8] = Quantitative High-Throughput drug screen in 47 multiple myeloma cell lines against the NCATS MIPE library collection: Karpas620_DSMZ cell viability assay (AID 1918959); also: nearly all actives have a fitted effect of over 30% in size
In short: as §1

[9] = Quantitative High-Throughput drug screen in 47 multiple myeloma cell lines against the NCATS MIPE library collection: Delta47_JCRB cell viability assay (AID 1918925; also: nearly all actives have a fitted effect of over 45% in size)
In short: as §2
Potency is read from the fitted curve at half-maximal effect.

Row | SMILES | Potency [1] | Potency [2] | Potency [3] | Potency [4] | Potency [5] | Potency [6] | Potency [7] | outcome [1] | outcome [2] | Potency [8] | Potency [9]
1 | CCCc1cc(=O)[nH]c(=S)[nH]1 | inactive | inactive | inactive | inactive | inactive | inactive | inactive | – | – | – | –
2 | CC(C)(S)[C@@H](N)C(=O)O | – | – | inactive | inactive | inactive | inactive | inactive | inactive [at 4.49 µM] | inactive [at 4.52 µM] | inactive | –
3 | CCC[C@@H]1C[C@@H](C(=O)N[C@@H]([C@H]2O[C@H](SC)[C@H](O)[C@@H](O)[C@H]2O)[C@@H](C)O)N(C)C1 | inactive | inactive | inactive | 3.32 µM (active) | inactive | inactive | inactive | – | – | – | –
4 | O=C(NC(Cc1cc(=O)[nH]c2ccccc12)C(=O)O)c1ccc(Cl)cc1 (centres undefined) | inactive | inactive | inactive | 4.69 µM (active) | – | inactive | inactive | – | – | – | –
5 | c1ccc2[nH]c(-c3cscn3)nc2c1 | inactive | inactive | – | – | inactive | inactive | inactive | – | – | – | inactive
6 | Cn1c(NCCN(CCO)CCCc2ccc([N+](=O)[O-])cc2)cc(=O)n(C)c1=O | inactive | inactive | – | inactive | 18.7 µM (active) | inactive | – | – | – | – | –
7 | O=C(O)c1cn(-c2ccc(F)cc2)c2cc(N3CCNCC3)c(F)cc2c1=O | inactive | inactive | inactive | inactive | inactive | – | inactive | – | – | – | –
8 | COc1cc(C(C)=O)ccc1OCCCN1CCC(c2noc3cc(F)ccc23)CC1 | inactive | inactive | – | inactive | – | – | – | – | – | – | –
9 | CC1Cc2ccccc2N1NC(=O)c1ccc(Cl)c(S(N)(=O)=O)c1 (centres undefined) | inactive | inactive | inactive | inactive | – | inactive | – | – | – | inactive | –
10 | O=C1CCc2ccc(OCCCCN3CCN(c4cccc(Cl)c4Cl)CC3)cc2N1 | inactive | inactive | inactive | inactive | inactive | 23.5 µM (active) | – | – | – | – | –
11 | CCN(CC)CCOc1ccc(Cc2ccccc2)cc1 | inactive | inactive | – | – | 20.9 µM (active) | – | – | – | – | 14.8 µM (active) | inactive
12 | Cc1cccc(CN2CCN(C(c3ccccc3)c3ccc(Cl)cc3)CC2)c1 (centres undefined) | inactive | inactive | inactive | 18.7 µM (active) | – | – | 26.4 µM (active) | – | – | – | 8.33 µM (active)
13 | Cc1ccc(S(=O)(=O)NC(=O)NN2CC3CCCC3C2)cc1 (centres undefined) | inactive | inactive | – | – | 23.5 µM (active) | 26.4 µM (active) | 26.4 µM (active) | – | – | – | 18.7 µM (active)
14 | Cc1cc(C2CCCCC2)n(O)c(=O)c1 | inactive | inactive | 6.62 µM (active) | 16.6 µM (active) | 7.43 µM (active) | 9.35 µM (active) | 9.35 µM (active) | – | – | 8.33 µM (active) | –
15 | Cc1cc(=O)oc2cc(O)ccc12 | 18 µM (active) and 4.09 µM (active) | 12.8 µM (active) and 1.61 µM (active) | inactive | inactive | inactive | inactive | inactive | – | – | inactive | –
16 | Cc1c(OCC(F)(F)F)ccnc1CS(=O)c1nc2ccccc2[nH]1 (centres undefined) | inactive | 4.53 µM (active) | inactive | inactive | – | inactive | – | – | – | inactive | –
17 | Cc1nc2n(c(=O)c1CCN1CCC(c3noc4cc(F)ccc34)CC1)CCCC2 | inactive | inactive | inactive | inactive | inactive | inactive | inactive | – | – | inactive | –
18 | Nc1cccc2c1CN(C1CCC(=O)NC1=O)C2=O (centres undefined) | inactive | inactive | inactive | inactive | – | inactive | – | – | – | inactive | inactive
19 | O=C(NCCO[N+](=O)[O-])c1cccnc1 | inactive | inactive | inactive | inactive | – | inactive | inactive | – | – | inactive | –
20 | Cc1cc2cc3c(C)cc(=O)oc3c(C)c2o1 | inactive | inactive | – | 5.9 µM (active) | – | – | – | – | – | 23.5 µM (active) | 20.9 µM (active)
21 | CCCCCCCCCCCCCCCCCCCCCCO | inactive | inactive | inactive | inactive | inactive | inactive | inactive | – | – | inactive | –
22 | CC(C)c1ccc2oc3nc(N)c(C(=O)O)cc3c(=O)c2c1 | 22.7 µM (active) and 16.3 µM (active) | 12.8 µM (active) and 8.06 µM (active) | inactive | inactive | inactive | – | inactive | – | – | inactive | –
23 | CC(S)C(=O)NCC(=O)O (centres undefined) | inactive | inactive | inactive | inactive | inactive | inactive | 2.64 µM (active) | – | – | – | –
24 | CC1(C)CCC(C)(C)c2cc(NC(=O)c3ccc(C(=O)O)cc3)ccc21 | inactive | 10 µM (active) | inactive | – | – | inactive | 13.2 µM (active) | – | – | – | –
25 | Cc1c(C(=O)NN2CCCCC2)nn(-c2ccc(Cl)cc2Cl)c1-c1ccc(Cl)cc1 | inactive | inactive | – | inactive | 16.6 µM (active) | – | 16.6 µM (active) | – | – | 20.9 µM (active) | –
26 | NS(=O)(=O)c1cc(C(=O)O)c(NCc2ccco2)cc1Cl | – | inactive | inactive | inactive | – | inactive | – | – | – | inactive | inactive
27 | Nc1ccc(S(N)(=O)=O)cc1 | – | inactive | inactive | inactive | inactive | inactive | inactive | – | – | inactive | –
28 | COC1=C(OC)C(=O)C(CCCCCCCCCCO)=C(C)C1=O | – | inactive | – | inactive | 10.5 µM (active) | 23.5 µM (active) | 20.9 µM (active) | – | – | 11.8 µM (active) | 18.7 µM (active)
